Screens: PubChem BioAssay, National Center for Advancing Translational Sciences (NCATS)
Compounds with a hit are over-represented: about 2.8% of the library has one in this group of screens.
POLH inh: inhibitors of human DNA polymerase eta; Q9Y253; recombinant Pol eta, fluorescent DNA replication assay; Potency, µM (series often up to 114 µM), for the others: at the highest dose activity change, negative = inhibition, hits mostly inhibitors; 1.2% of 390,000 active; also: potency is read from the fitted curve at half-maximal effect; % is scaled to controls: 0 for no effect and ±100 for the full control effect
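Pol eta (10 nM) was preincubated with compounds for 15 min at room temperature, after which fluorescent replication substrate (50 nM final) was added to start the reaction. Fluorescence was read kinetically at 0 and 10 min.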
PI5P4K alpha inh: blocks human PI5P4K alpha kinase activity; PI5P4Kalpha enzyme, ADP-Glo luminescence, 60 min; hits give low values; max response, %; 1.2% of 330,000 active; active = max response of -50% or lower; inconclusive = between -30% and -50%; inactive = -30% or higher; also: value at the top dose of about 77 µM; % is scaled to controls: 0 for no effect and ±100 for the full control effect
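ADP-Glo luminescence end-point after a 60 min room-temperature kinase reaction. PI5P4Kalpha and substrate in HEPES pH 7.4 buffer with EGTA, 0.1% CHAPS and 5% DMSO; ATP at 5 microM final.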
Pol kappa inh: inhibitors of human DNA polymerase kappa; Q9UBT6; purified Pol kappa, fluorescent DNA synthesis assay, 10 min; 0.53% of 400,000 active; Potency, µM (series often up to 107 µM), inactives show top-dose activity, negative = inhibition, usual class: inhibitors; also: potency is read from the fitted curve at half-maximal effect; % is scaled to controls: 0 for no effect and ±100 for the full control effect
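Pol kappa 10 nM + cpd, 15 min RT; start w/ substrate 50 nM final; fluorescence kinetic read, 0 and 10 min. Neg ctrl: buffer, no enzyme.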
Pol iota inh: DNA polymerase iota (human) inhibition | Q9UNA4 | Potency, µM (doses to about 115 µM), inactives show at the highest dose activity, negative = inhibition, actives largely listed as inhibitors | 1% of 390,000 active | Pol iota fluorescent replication assay, 10 min | AID 588590; also: potency is read from the fitted curve at half-maximal effect
Target sequence (Q9UNA4 whole entry, looked up): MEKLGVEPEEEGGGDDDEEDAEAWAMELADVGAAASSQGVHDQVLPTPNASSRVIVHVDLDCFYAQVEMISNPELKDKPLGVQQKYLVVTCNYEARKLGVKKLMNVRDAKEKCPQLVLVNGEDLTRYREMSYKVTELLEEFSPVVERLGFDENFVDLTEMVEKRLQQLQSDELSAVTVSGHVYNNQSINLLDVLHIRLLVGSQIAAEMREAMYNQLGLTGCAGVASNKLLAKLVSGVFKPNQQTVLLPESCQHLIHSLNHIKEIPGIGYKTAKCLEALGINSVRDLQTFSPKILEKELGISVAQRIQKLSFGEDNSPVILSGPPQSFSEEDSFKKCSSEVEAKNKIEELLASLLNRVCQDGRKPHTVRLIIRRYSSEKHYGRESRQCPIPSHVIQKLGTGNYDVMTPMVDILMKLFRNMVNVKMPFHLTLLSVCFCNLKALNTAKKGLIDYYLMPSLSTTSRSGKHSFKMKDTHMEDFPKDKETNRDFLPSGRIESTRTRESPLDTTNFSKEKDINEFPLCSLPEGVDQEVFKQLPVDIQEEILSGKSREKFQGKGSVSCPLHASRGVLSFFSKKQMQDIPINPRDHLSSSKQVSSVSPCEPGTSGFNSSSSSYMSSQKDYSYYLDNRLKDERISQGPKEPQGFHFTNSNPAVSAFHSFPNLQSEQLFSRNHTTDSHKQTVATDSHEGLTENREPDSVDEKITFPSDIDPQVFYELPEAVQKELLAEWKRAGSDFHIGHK
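Pol iota at 10 nM preincubated 15 min with compounds at room temperature; reaction started with fluorescent substrate, 50 nM final. Fluorescence read kinetically at 0 and 10 min; buffer-only wells as negative control.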
WRN inhibitor: blocks human WRN helicase | Q14191 | WRN helicase unwinding, fluorescent forked duplex, kinetic | Potency, µM (top dose mostly 114 µM), for inactives: at the highest dose activity change, negative = inhibition, most hits filed as inhibitors | 0.46% of 360,000 active; also: potency is read from the fitted curve at half-maximal effect; % is scaled to controls: 0 for no effect and ±100 for the full control effect; nearly all actives have a fitted effect of over 55% in size
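Enzyme (20 nM final) and test compound sit together 15 min at room temperature before substrate addition. Substrate is a single-forked duplex oligonucleotide (100 nM) labelled with fluorophore and quencher, with 2 mM ATP; helicase unwinding raises red fluorescence, read kinetically.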
Pol beta inh: blocks human DNA polymerase beta activity | P06746 | Pol beta primer extension/strand displacement, fluorescence kinetic | Potency, µM (titrated, usually from 114 µM), for the others: top-dose activity change, negative = inhibition, hits mostly inhibitors | 1.3% of 340,000 active | AID 485314; also: potency is read from the fitted curve at half-maximal effect; % is scaled to controls: 0 for no effect and ±100 for the full control effect
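Pol beta (10 nM) and compounds were preincubated 15 min at room temperature, then 50 nM substrate (final) started primer extension/strand displacement. Reads were taken at 0 and 10 min; concentration-response data were fitted to a four-parameter Hill equation.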
* marks the source's active call; other numbers are inactive results; u = inconclusive; x = no result given; ! = not confirmed by another sample; [ ] = remark or other dose. Unless noted, calls follow the shape of the dose curve; as a rule, active = well fitted curve in the direction sought with a large enough effect; inconclusive = small, poorly fitted or top-dose-only effect, or another doubt; inactive = no such curve, though single readings can be large; an effect the other way counts as inactive or inconclusive.

SMILES | POLH inh | PI5P4K alpha inh | Pol kappa inh | Pol iota inh | WRN inhibitor | Pol beta inh
Nc1cc(C(=O)O)ccc1N1CCCCC1 | 10µM* | -9 | 79µM* | u | u | u
CN1CCc2cccc3c2[C@H]1Cc1ccc(O)c(O)c1-3 | -1% | -56*! | -6% | 18µM* | -16% | 3%
COc1cc2ccc(=O)oc2c(O)c1O | -4% | -14 | 50µM* | u | -14% | x
O=C(CSc1ncc(-c2ccccc2)[nH]1)Nc1cccc(Br)c1 | u | x | -3% | 12% | x | -2%
COc1cccc2c1C(=O)c1c(O)c3c(c(O)c1C2=O)C[C@@](O)(C(=O)CO)C[C@@H]3O[C@H]1C[C@H](N)[C@@H](O)[C@H](C)O1 | u | -19 | u | 40µM* | 56µM* | x
COc1ccc(NC(=O)CN(c2ccc(OC)c(Cl)c2)S(=O)(=O)c2ccccc2)cc1 | -6% | -8 | -3% | -17% | -9% | 5%
Cc1ccc(/C=C2\SC(=S)N(c3cccnc3)C2=O)o1 | -16% | 1 | 50µM* | u | -9% | 3%
CN1C(=O)C2(c3ccccc31)N(c1cccc(C(F)(F)F)c1)C(=O)CS2(=O)=O (centres undefined) | -12% | x | -1% | 25% | x | -4%
CCOC(=O)c1cc2c(=O)c3cc(C)ccc3oc2nc1C | -4% | u | -20% | -13% | 56µM* | -2%
COc1ccccc1N1CCN(C(=O)c2ccc3nc(-c4ccco4)c(-c4ccco4)nc3c2)CC1 | -17% | -16 | -28% | u | -19% | 28µM*
O=C(NC1CCCC1)c1ccc2c(c1)N(Cc1ccc(F)cc1)C(=O)c1ccccc1S2 | 1% | x | -19%[60.1 µM] | -18% | x | -29%
O=c1cc(/N=C/c2coc3c(ccc4ccccc43)c2=O)[nH]c(=S)[nH]1 | u | -75* | u | u | -4% | 22µM*
OCc1nc2ccccc2[nH]1 | x | x | -23% | 13% | x | x
CCc1c(C)nc(N2CCN(c3ccc(OC)cc3)CC2)[nH]c1=O | 0% | -1 | -3% | 2% | 1% | -6%
Fc1cccc(Cl)c1C1Nc2cccc3cccc(c23)N1 | -8% | -20 | -20% | -54% | -7%[11.6 µM] | 14%
N#Cc1c[nH]n2c(NC3CCCCC3)c(-c3ccccc3F)nc12 | -14% | x | -14% | 15% | x | -9%
CCN=C1S/C(=C\c2ccc(N3CCOCC3)cc2C)C(=O)N1CC | -9% | -9 | -11% | -4% | 2% | 30%
O=c1cc(-c2ccccc2Cl)oc2c(NS(=O)(=O)c3cc(Cl)cc(Cl)c3O)ccc(O)c12 | 32µM* | -89* | u | 40µM* | u | 45µM*
O=C1CSC(=S)N1/N=C/c1ccc2c(c1)OCCO2 | -7% | -57* | -4% | u | -31% | -7%
O=C(O)Cc1sc(Nc2cccc3ccccc23)nc1-c1ccc(Cl)cc1 | 79µM* | 0 | -13% | 178% | -19%[11.6 µM] | u
O=C1C=CC(=O)N1c1ccc(Nc2ccccc2)cc1 | 1% | u | -20% | -16% | u | x
CC1=C(C(=O)OC(C)C)C(c2ccc(Cl)cc2)n2c(sc(=Cc3ccc(OCC(=O)O)cc3)c2=O)=N1 (centres undefined) | x | -22 | x | x | u | x
O=C(CN1C(=O)CSC1=O)Nc1ccc2c(c1)OCCO2 | 6% | -55* | -6% | 15% | -1% | 20%
CC(C)N=c1scc(-c2ccco2)n1/N=C/c1ccc(O)c(O)c1 | -12% | -3 | -15% | -17% | -14% | u
Cc1c(NS(=O)(=O)c2cc(NC(=O)CCN3CCCC(C)C3)ccc2Cl)c(=O)n(-c2ccccc2)n1C (centres undefined) | 1% | -7 | -26% | 35% | -19% | u
SMILES | POLH inh | PI5P4K alpha inh | Pol kappa inh | Pol iota inh | WRN inhibitor | Pol beta inh
COc1ccccc1Nc1nn2c(=O)c3ccc(C(=O)NCCc4ccccc4)cc3nc2s1 | 79µM* | x | 0% | -10% | x | u
CC1=NN(Cc2ccccc2)C(=O)C1 | -12% | 2 | -17% | 3.2µM* | 0%[57.1 µM] | 43%
Cc1noc(C)c1NC(=O)N(C)C[C@H]1OCc2cnnn2CCCC(=O)N([C@H](C)CO)C[C@H]1C | x | 2 | x | x | 0% | x
CCN1CCN(C2=CC3=CC(=C(C#N)C#N)CCC3CC2)CC1 (centres undefined) | -11% | -1 | -10% | u | 25µM* | 9%
COCCCNC(=S)N1CCN(C(c2ccccc2)c2ccccc2)CC1 | -21% | 5 | -12% | 7% | -31% | 32%
Cc1c2c(c(O)c3c(O)cccc13)C(=O)O[C@H]2C1C(N(C)C)C(O)=C(C(N)=O)C(=O)[C@H]1O (some centres undefined) | x | x | 0.47µM* | x | x | x
O=C(N/N=C/c1cc(Cl)ccc1O)c1ccc(Br)cc1 | u | -15 | u | u | 0%[57.1 µM] | 10µM*
COc1ccc(NC(=O)CCCc2nc(-c3ccco3)no2)c(OC)c1 | -6% | x | 11% | 33% | x | -14%
CCOC(=O)Cc1[nH]nc2c1C(c1cccc(OC)c1OC)C(C#N)=C(N)O2 (centres undefined) | -6% | -1 | -8% | 11% | 1% | 1%
CC(/C=C\c1ccccc1)=C/C(=O)O | -6% | -5 | 3% | 136% | -7% | -6%
COc1ccc(S(=O)(=O)N2CCCOC2CNC(=O)C(=O)NCc2ccncc2)cc1 (centres undefined) | -11% | -2 | -10% | 27% | 1% | 1%
CCOC(=O)CC(=O)CSc1nc(-c2ccccc2)cc(-c2ccccc2)c1C#N | -26% | 3 | -6% | 23% | -1% | -2%
O=c1/c(=C/c2ccco2)sc2nc(-c3ccccc3Br)nn12 | 16µM* | u | 79µM* | u | u | 35µM*
C=C1Cc2c(Cl)cc3[nH]c4c5c3c2[C@@]2(O)[C@@H]1C[C@@H]2C(C)(C)O[C@H]5[C@@H]1CC[C@@]2(O)[C@@]35O[C@@H]3[C@@H](O)[C@@H](C(=O)O)O[C@H]5CC[C@]2(C)[C@@]41C | x | x | 0%[19.4 µM] | x | x | x
COc1ccc(N2CCN(C(=O)c3ccc(C)c(NC(=O)c4nsc5ccccc45)c3)CC2)cc1 | -7% | x | -8%[60.1 µM] | u | x | u
CC1=C(c2ccc(Cl)cc2)[N+](=O)C(C)(C)N1[O-] | -1% | u | 9% | u | -2% | 22%
O=C(N/N=C/c1cc(Br)c(O)c(Br)c1)C1CC1 | -19% | u | -2% | 107% | 0% | -8%
CC(=O)NCc1ccc(C(=O)CSc2nnc(-c3ccncc3)n2Cc2ccccc2)o1 | 20µM* | -8 | 79µM* | 22µM* | u | 20µM*
